Test results from PubChem BioAssay AID1477 (National Center for Advancing Translational Sciences (NCATS), 2009).
Fewer than 10 of roughly 230,000 compounds were called active. Roughly 3% stayed inconclusive and do not appear here. The call rests on the fitted dose curve; in most records, active means well fitted curve in the direction sought with a large enough effect; inconclusive means small, poorly fitted or top-dose-only effect, or effect the other way, or another doubt; inactive means no such curve, though single readings can be large or run the other way. These entries were drawn from the full list.

The compounds below were run against Runt-related transcription factor 1 (Homo sapiens) + Core-binding factor subunit beta (Homo sapiens) (UniProt Q01196+Q13951) (assay: qHTS Assay for Compounds Blocking the Interaction Between CBF-beta and RUNX1 for the Treatment of Acute Myeloid Leukemia). Details: AlphaScreen CBFb-His/RUNX1-biotin binding, biochemical; series mostly up to 59.8 µM; activity, negative = inhibition: at the top concentration.
Sequence of Runt-related transcription factor 1 (Homo sapiens) + Core-binding factor subunit beta (Homo sapiens) (Q01196 whole entry, looked up): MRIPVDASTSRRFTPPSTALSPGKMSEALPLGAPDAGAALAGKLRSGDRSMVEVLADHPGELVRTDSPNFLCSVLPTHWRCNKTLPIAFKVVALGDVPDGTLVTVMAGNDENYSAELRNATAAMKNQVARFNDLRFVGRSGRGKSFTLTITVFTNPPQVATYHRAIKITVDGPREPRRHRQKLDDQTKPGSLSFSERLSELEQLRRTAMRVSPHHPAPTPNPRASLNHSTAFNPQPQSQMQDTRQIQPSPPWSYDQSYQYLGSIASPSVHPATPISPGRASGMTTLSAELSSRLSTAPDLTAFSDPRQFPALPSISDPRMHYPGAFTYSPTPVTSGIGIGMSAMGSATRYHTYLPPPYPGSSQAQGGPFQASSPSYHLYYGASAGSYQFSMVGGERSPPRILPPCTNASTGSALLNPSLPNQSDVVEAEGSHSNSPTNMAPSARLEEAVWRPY
Sequence of Runt-related transcription factor 1 (Homo sapiens) + Core-binding factor subunit beta (Homo sapiens) (Q13951 whole entry, looked up): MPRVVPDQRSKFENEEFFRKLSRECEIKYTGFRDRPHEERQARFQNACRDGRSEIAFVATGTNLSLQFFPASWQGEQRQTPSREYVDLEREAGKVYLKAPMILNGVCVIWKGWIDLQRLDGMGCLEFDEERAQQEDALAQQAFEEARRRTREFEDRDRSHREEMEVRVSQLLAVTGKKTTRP
Description: NIH Chemical Genomics Center [NCGC]
NIH Molecular Libraries Probe Production centers Network [MLPCN]
Assay Submitter (PI): Paul Liu
Core Binding Factor (CBF) abnormalities are associated with 20-25% of all acute myeloid leukemias (AML), of which 5-10% are further sub classified as acute myelomonocytic leukemia with eosinophilia, also known as M4Eo in the FAB classification scheme. This subtype of leukemia is usually associated with chromosome 16 inversion (p13:q22). Chromosome 16 inversion results in formation of the fusion oncogene CBFB-MYH11, which encodes the fusion protein CBF-beta-SMMHC.
It has been hypothesized that the interference of CBF-beta and RUNX1 binding could have therapeutic implications for patients with CBF mediated leukemias. We developed a CBF-beta and RUNX1 binding assay in AlphaScreenTM format and optimized it for high throughput screening to search for inhibitors. The goal of this project is to screen MLPCN's compound collection (MLSMR) for identifying the inhibitors of the interaction between CBF-beta and RUNX1 proteins as research probes. If these probes work well in the animal models, the ultimate goal of this project is to development a new drug treatment for this disease.
This assay can not be used to assess how apparent inhibitors interfere with protein binding, and whether inhibitors specifically bind to either protein. Disruption of this protein-protein interaction, through any mechanism, is the intended target activity.
NCGC Assay Protocol Summary:
Step, Parameter, Description
(1) Reagent, 3 uL CBFb-His/RUNX1-biotin mix incubated together for 20 minutes at room temperature (30 nM each)
(2) Compound or control, 23 nL compound stock solution
(3) Incubation, 15 minutes at Room temperature
(4) Reagent, 1 uL 50 ng each of beads (Nickel beads and streptavidin beads)
(5) Incubation, 90 minutes at Room temperature
(6) Detection, Excitation=365 nm Emission=440 nm, Envision reader in AlphaScreenTM mode
Keywords: MLSMR, MLPCN, NIH Roadmap, qHTS, NCGC, Core binding factor, CBF, CBF-beta, Acute myeloid leukemia
Further: % of control where 0% means no effect.

activity, negative = inhibition, inactive:
COc1ccc(SC[C@H](Cc2ccccc2)N2CCN(CCc3ccccc3)CCC2=O)cc1 -4.77%
CON(C)S(=O)(=O)c1ccc2c(c1)NC(=O)C1CCCN21 (configuration not stated) -0.392%
O=C(NCCc1ccccn1)c1cccnc1Oc1ccc(Cl)cc1 -1.09%
COc1ccc(SCCN2CCN(CC(C)C)CCC2=O)cc1
Cc1ccccc1C(OCCN(C)C)C1CCCCC1 (configuration not stated) -1.22%
COC(=O)c1ccc(C(NC(=O)OCc2ccccc2)/C(F)=C/[C@@H](C)C(=O)O)cc1 (some centres not stated) 5.16%
C[C@@H]1O[C@@H](OC[C@H]2O[C@@H](Oc3cc(O)c4c(c3)O[C@H](c3ccc(O)c(O)c3)CC4=O)[C@H](O)[C@@H](O)[C@@H]2O)[C@H](O)[C@H](O)[C@H]1O 9.48%
COc1ccc(NC(=O)CSc2ncnc3[nH]ncc23)cc1 3.92%
COc1ccc(-c2nc3c(c4c2C[C@H](c2ccccc2)OC4)CN(C(=O)c2cccnc2)CC3)c(C)c1 2.51% [at 13.1 µM]
CC1CCN(C(=S)c2ccc(-c3ccc(Cl)cc3Cl)o2)CC1 -20.9%
O=C(/C=C/c1ccc(OCc2c(F)cccc2Cl)cc1)N1CCOCC1 2%
OCCC(O)CO (configuration not stated)
COc1ccc2cc(-c3[nH]ncc3CNCCn3nc(C)cc3C)ccc2c1 -0.162%
COC(=O)c1ccc([C@@H](O)[C@H](C)C(=O)CC(=O)OC(C)(C)C)cc1 2.81%
O=C(Nc1cc(C(=O)Nc2ccc(S(=O)(=O)O)cc2)cc(C(=O)Nc2ccc(S(=O)(=O)O)cc2)c1)Nc1cc(C(=O)Nc2ccc(S(=O)(=O)O)cc2)cc(C(=O)Nc2ccc(S(=O)(=O)O)cc2)c1 2.73%
Cc1ccccc1C(CC(=O)c1cccs1)C(C#N)C#N (configuration not stated) 5.81%
CC[C@H](C)[C@H](NC(=O)[C@@H](N)CCC(=O)O)C(=O)N[C@@H](CC(C)C)C(=O)N[C@@H](CC(=O)O)C(=O)N[C@H](C(=O)N1CCC[C@H]1C(=O)N[C@@H](CO)C(=O)N[C@H](C(=O)O)[C@@H](C)O)C(C)C 6.33%
CCCCOc1ccc(C(=O)N/C(=C/C=C/c2ccccc2)C(=O)N2CCOCC2)cc1 -2.12%
CC(Oc1cccc(NC(=O)c2cccs2)c1)C(=O)c1ccccc1 (configuration not stated) 8.25%
Cc1cccc(Nc2nc3c(S(=O)(=O)c4ccccc4)nnn3c3ccccc23)c1C 5.47%
CCO[C@@H]1OC(C(N)=O)=C[C@H](c2ccc(Br)cc2)[C@H]1CCCO -3.58%
O=c1c(O)c(-c2ccc(O)cc2)oc2ccccc12 15.3%
N=c1n(CCc2ccccc2)c2ccccc2n1Cc1ccccc1F -3.25%
O=C1CCC(=O)N(O)CCCCCNC(=O)CCC(=O)N(O)CCCCCNC(=O)CCC(=O)N(O)CCCCCN1 -0.792%
CC1CN(c2nc(-c3ccccc3)nnc2-c2ccccc2)CC(C)O1 (configuration not stated) -2.13%
CCOCCCNCc1ccc(OCc2ccc(F)cc2)c(OC)c1 5.35%
O=C(NCc1ccco1)c1ccc(NS(=O)(=O)c2cccc([N+](=O)[O-])c2)cc1 -3.71%
COc1cc(OC)c2c(c1C(CCN1CCCCC1)c1ccc(N(C)C)cc1)OC(=O)CC2c1ccc(N(C)C)cc1 (configuration not stated) -23.3%
O=C(NCC1CCCO1)c1ccccc1-c1nc(-c2ccccc2Cl)no1 (configuration not stated) 7.64%
COc1ccc(CCNC(=O)CSc2nc(-c3ccc(OC)c(OC)c3)ccc2C#N)cc1 -1.06%
COc1ccc(C[C@H](C(=O)O)N2C(=O)c3ccc(C(=O)O)cc3C2=O)cc1 20.6%
O=C(N/N=C/c1ccc(Cl)cc1)c1nc2ccc([N+](=O)[O-])cc2c(=O)[nH]1 -8.86%
COc1ccc(-c2ccc(OC)c(C3C4C=CCC(C)C4C(=O)N3Cc3ccccc3)c2)cc1C (configuration not stated) 14.2%
O=S(O)S(=O)(=O)O 2.05%
CCN(CC)N=Nc1cccc(NC(C)=O)c1 0.472%
Cc1cc(N(C)C)nc(Cl)n1 24.8%
CN(C)C(=O)c1ccc2c(c1)C1C3CCC(C3)C1C(c1ccccc1)N2 (configuration not stated) -1.89%
COC(=O)c1c(C)oc(C)c1S(=O)(=O)Nc1ccc(C(C)C)cc1 4.81%
O=C(/C=C/c1ccc2c(c1)OCO2)NCc1cn2cc(Cl)ccc2n1 10.5%
C=CCCC(=O)Nc1nc(C)c(-c2csc(Nc3ccc(Cl)cc3)n2)s1 -6.07%
COc1ccc2[nH]c3c(C)c4cc[n+](C)cc4c(C)c3c2c1 -13.8%
CCCCCCCC1=Cc2ccc(F)cc2C(C(C(=O)OC)C(=O)OC)N1C(=O)OC (configuration not stated)
CCOC(OCC)OCC 13.3%
Cc1ccc(-c2nnc(-n3nnc4ccccc43)c3ccccc23)cc1 -5.67%
COc1ccc(C2CC(O)(c3ccccc3)Oc3cc(C)cc(C)c32)cc1 (configuration not stated) 10.1%
CC(=O)Nc1ccc(S(=O)(=O)N2N=NC3C2C2CC4C3(CN(C(=O)OC(C)(C)C)S4(=O)=O)O2)cc1 (configuration not stated) -0.112%
C=C1CCN(C(CC(C)C)C(=O)NCc2cc(OC)c(OC)c(OC)c2)S(=O)(=O)c2ccccc21 (configuration not stated) 26.6%
COc1cc(NC(=S)N2CCCC(C)C2)c(OC)cc1Cl (configuration not stated) 7.75%
COC(=O)CCc1ccccc1S(=O)(=O)N(CCC(=O)OC)Cc1ccccc1 20.5%
OC1CCCN(c2ncnc3c2nnn3Cc2c(F)cccc2Cl)C1 (configuration not stated) 9.2%
COc1ccc(CN2CCC(=O)c3ccccc3S2(=O)=O)cc1 5.44%
COc1ccc(C2/C=C\CN(Cc3ccco3)C(C)C(=O)N2Cc2ccc(F)cc2)cc1 (configuration not stated) -1.62%
